Screens from PubChem BioAssay.
ABCB6 inh 2 – inhibitors of human ABC transporter ABCB6; Q9NP58; K562-ABCB6 porphyrin accumulation, flow cytometry, 1 h; hits give low values; fluorescence ratio to DMSO, % at 10 µM; 360,000 compounds, 0.19% hits; AID 602162;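 active = fluorescence ratio to DMSO below 75%, the collection mean minus 3 SD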;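 note: signal is porphyrin accumulated inside mitochondria; 100% equals median channel fluorescence of DMSO control wells; lower ratio means ABCB6 inhibition with less porphyrin fluorescence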
Target sequence (Q9NP58 whole entry, looked up): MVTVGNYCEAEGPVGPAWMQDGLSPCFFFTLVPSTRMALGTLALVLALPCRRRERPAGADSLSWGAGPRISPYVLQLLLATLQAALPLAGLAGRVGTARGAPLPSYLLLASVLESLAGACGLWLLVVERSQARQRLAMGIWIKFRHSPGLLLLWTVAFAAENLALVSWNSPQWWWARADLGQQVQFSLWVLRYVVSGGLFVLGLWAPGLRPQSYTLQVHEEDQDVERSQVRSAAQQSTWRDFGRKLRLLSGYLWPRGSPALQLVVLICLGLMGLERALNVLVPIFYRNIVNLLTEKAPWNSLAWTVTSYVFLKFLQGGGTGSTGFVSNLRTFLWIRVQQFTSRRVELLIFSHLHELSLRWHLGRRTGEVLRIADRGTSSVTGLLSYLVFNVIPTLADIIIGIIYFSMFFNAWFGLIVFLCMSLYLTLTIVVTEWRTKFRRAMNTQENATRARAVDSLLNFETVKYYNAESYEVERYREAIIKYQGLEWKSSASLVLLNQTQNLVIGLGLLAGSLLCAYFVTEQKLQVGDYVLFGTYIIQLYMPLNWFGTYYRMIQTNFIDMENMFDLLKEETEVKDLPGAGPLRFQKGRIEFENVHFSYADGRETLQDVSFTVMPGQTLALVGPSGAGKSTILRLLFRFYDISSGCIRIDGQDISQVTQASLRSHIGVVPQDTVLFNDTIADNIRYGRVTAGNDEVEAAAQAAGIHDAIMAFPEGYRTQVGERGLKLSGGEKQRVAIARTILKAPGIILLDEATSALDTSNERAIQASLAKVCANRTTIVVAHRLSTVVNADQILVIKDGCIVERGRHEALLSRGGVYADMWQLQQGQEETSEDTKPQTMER
MEKK2mut PB1 HTS – signal of MEK5 binding to mutant human MEKK2 PB1 domain; bead flow cytometry, Alexa488-MEK5 binding to MEKK2 mutant; percent response, % at 10 µM; 290,000 compounds, 0.35% hits; AID 1530; in the data active = percent response above about 24%, passing the limit was not always enough
CRFBP-R2 agonist – agonists of human CRF-binding protein/CRF-R2 receptor complex. HEK293 CRF-R2/CRF-BP, calcium dye fluorescence (FLIPR); percent of saturating CRF peptide response. activation, % at 13.2 µM. 350,000 compounds, 0.46% hits;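 active = activation of at least 50%, plus an integration ratio under a set limit after plate pattern correction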;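 note: plate controls were neutral control wells without compound for no effect and CRF at EC100 for full effect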
MEKK3 PB1 HTS – MEKK3-MEK5 PB1 interaction, increase or decrease. Q99759. bead-based flow cytometry, Alexa488-MEK5 binding to MEKK3; actives lie on both sides; 0 = blocked by unlabeled MEK5, 100 = vehicle. binding response (% of control), % at 10 µM. 290,000 compounds, 1.4% hits. AID 1529;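 active = binding response more than 3 SD above or below the average of its plate-row segment, actives on both sides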;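 note: Alexa488 bead fluorescence after subtracting the streptavidin-only scavenger bead signal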
MEKK2wt PB1 HTS – raises or lowers MEK5 binding to wildtype human MEKK2 PB1 domain; binding response (% of control), % at 10 µM; 290,000 compounds, 1.1% hits; bead flow cytometry, Alexa488-MEK5 binding to MEKK2 WT; actives lie on both sides; Q9Y2U5; in the data active = binding response below about 67% or above about 130%
CRFR2-BP antag – blocks CRF-induced signaling of the CRF-BP/CRF-R2 complex; HEK293 CRF-R2/CRF-BP, CRF-induced calcium fluorescence; 350,000 compounds, 0.59% hits; inhibition, % at 11.8 µM; AID 588475;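 active = inhibition of the ligand-induced calcium signal above about 50% at the single tested concentration, limit read from the data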
MEKK2wt confirm – raises or lowers MEK5 binding to wildtype human MEKK2, retest; shares compounds with MEKK3 PB1 HTS; bead flow cytometry, Alexa488-MEK5 binding to MEKK2 WT; actives lie on both sides; binding response (% of control), % at 10 µM; 5,900 compounds, 2.4% hits; in the data active = binding response below about 16% or above about 210%; inactive = in between
MEKK2mut confirm – signal of MEK5 binding to mutant human MEKK2, retest; 5,900 compounds, 2% hits; AID 1893; shares compounds with MEKK3 PB1 HTS; percent response, % at 10 µM; bead flow cytometry, Alexa488-MEK5 binding to MEKK2 mutant; in the data active = percent response mostly above about 71%, no sharp cut-off; inactive = mostly below about 38%;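 note: higher means compound restores mutant binding toward wildtype level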
MEKK3-MEK5 inh – confirmation of inhibitors of MEK5 binding to human MEKK3 | shares compounds with MEKK3 PB1 HTS | bead flow cytometry, Alexa488-MEK5 binding to MEKK3; hits give low values | binding response (% of control), % at 10 µM | 5,900 compounds, 1.8% hits | AID 1894;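 active = binding response below 72% of control, or above a set upper limit, though filed actives all read lower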;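 note: 100% = DMSO only wells and 0% = binding blocked by excess unlabeled MEK5; lower values mean stronger disruption of MEK5 binding to MEKK3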
* = called active by the depositor; i = inactive; nt = not tested or not shown; ! = not confirmed by another sample; [ ] = another dose, or the depositor's remark. Hits are enriched below; roughly 2.9% of the tested compounds scored in any of these assays.

SMILES | ABCB6 inh 2 | MEKK2mut PB1 HTS | CRFBP-R2 agonist | MEKK3 PB1 HTS | MEKK2wt PB1 HTS | CRFR2-BP antag | MEKK2wt confirm | MEKK2mut confirm | MEKK3-MEK5 inh
CCOc1ncccc1C(=O)Nc1cc(S(=O)(=O)N2CCOCC2)ccc1OCC(F)(F)F | 96 | nt | -1 | nt | nt | -11 | nt | nt | nt
O=C1C(=O)N(CCN2CCOCC2)C(c2ccccn2)/C1=C(/O)c1ccccc1 (stereo not drawn) | 110 | -27 | 2 | 0.0*[inhibitor] | 0.0*[inhibitor] | 8 | 108 | 7 | 108
CN1CCC(=C2c3ccccc3CCc3sccc32)CC1 | 108 | 15 | 2 | 116 | 155*! | -24 | 126 | 16 | 95
Cc1csc(-c2cnn(-c3ccccc3)c2NC(=O)c2cccc(C(F)(F)F)c2)n1 | 94 | 7 | 0 | 131* | 119 | 12 | 109 | 8 | 102
Cc1ccc(C)c(S(=O)(=O)N2CCN(CC(=O)Nc3sccc3C#N)CC2)c1 | 94 | 0 | 0 | 162* | 107 | 6 | 94 | -2 | 100
CCN(CC)C(=O)C1CCC(CNS(=O)(=O)c2cccc3cccnc23)CC1 (stereo not drawn) | 106 | 6 | 0 | 115 | 114 | 9 | nt | nt | nt
COc1cccc(N2CCN(c3ccc4nnc(CCC(=O)Nc5ccccn5)n4n3)CC2)c1 | 96 | 1 | 1 | 102 | 102 | -4 | nt | nt | nt
CC(C)(O)C#Cc1ccc(CN2CCCC(CNC(=O)c3ccco3)C2)cc1 (stereo not drawn) | 96 | 4 | 0 | 103 | 109 | 15 | nt | nt | nt
CSc1ccc(/C=N/NC(=O)CN2CCN(Cc3ccc(Cl)cc3)CC2)cc1 | 100 | 2 | 49 | 137* | 111 | -145 | 111 | 9 | 103
CCOc1cc(C)c(C(C)C)cc1S(=O)(=O)N1CC(C)OC(C)C1 (stereo not drawn) | 94 | -8 | 3 | 87 | 91 | 1 | nt | nt | nt
CC1CC1c1ccc(/C=C(\C#N)C(=O)Nc2ccc(Cl)cc2)o1 (stereo not drawn) | 90 | 16 | 10 | 105 | 96 | -16 | nt | nt | nt
Cc1csc(=O)n1CCC(=O)OCC(=O)Nc1ccc(Cl)cn1 | 92 | nt | 0 | nt | nt | -1 | nt | nt | nt
CC(C)C(=O)Nc1cccc(-c2csc(-c3ccccc3)n2)c1 | 97 | 0 | 0 | 139* | 110 | 2 | 95 | -1 | 103
Cc1cc(C(F)F)nn1CC(=O)NCc1ccccc1F | 91 | 3 | 0 | 141* | 107 | 17 | 104 | -3 | 103
CCc1ccc(CN2CCCC(C(=O)Nc3ccccc3-c3ccc(OC)cc3)C2)o1 (stereo not drawn) | 99 | 2 | -1 | 101 | 101 | -6 | nt | nt | nt
O=C(Cn1cnc([N+](=O)[O-])c1)c1ccc(Cl)cc1 | 104 | nt | -3 | nt | nt | -4 | nt | nt | nt
COc1ccc(C(=O)Nc2ccccc2C(=O)Nc2ccccc2C(=O)O)cc1 | 99 | 3 | -3 | 102 | 96 | 27 | nt | nt | nt
COc1ccc2sc(N(CCCN(C)C)C(=O)c3nc4ccccc4s3)nc2c1 | 93 | 25 | 20 | 111 | 195* | -11 | 166 | 38 | 104
COc1ccc(S(=O)(=O)N2CCC(C(=O)N[C@@H](C)C(=O)NCc3ccncc3)CC2)cc1 | 100 | 3 | 0 | 99 | 99 | 3 | nt | nt | nt
Cc1cc(=S)nc(-c2ccccn2)[nH]1 | 89 | -21 | 0 | 57*[inhibitor] | 59*[inhibitor] | -6 | 96 | -1 | 99
COCc1nnc(NS(=O)(=O)c2ccc(C)cc2)s1 | 95 | -16 | 1 | 0.0*[inhibitor] | 0.0*[inhibitor] | 6 | 99 | -2 | 99
CN(Cc1nc(-c2cccnc2)no1)S(=O)(=O)c1ccccc1 | 197 | -2 | 0 | 99 | 95 | -1 | nt | nt | nt
O=C(C1CCN(c2nnc(-n3cccc3)s2)CC1)N1CCN(Cc2ccc3c(c2)OCO3)CC1 | 97 | 4 | 1 | 104 | 108 | 5 | nt | nt | nt
Cc1cc2ccccn2c1C(=O)Nc1cccc(Cl)c1 | 101 | -10 | 0 | 95 | 86 | -5 | nt | nt | nt
CN1CCN(C(c2ccc(C(F)(F)F)cc2)c2cc(Cl)c3cccnc3c2O)CC1 (stereo not drawn) | nt | 12 | nt | 105 | 130 | nt | nt | nt | nt
SMILES | ABCB6 inh 2 | MEKK2mut PB1 HTS | CRFBP-R2 agonist | MEKK3 PB1 HTS | MEKK2wt PB1 HTS | CRFR2-BP antag | MEKK2wt confirm | MEKK2mut confirm | MEKK3-MEK5 inh
CCCc1cc(=O)[nH]c(SCC(=O)Nc2ccc3ccccc3c2)n1 | 95 | nt | 0 | nt | nt | -2 | nt | nt | nt
CN(Cc1ccccc1)C(=O)C1CCC(CNS(=O)(=O)c2cccc3cccnc23)CC1 (stereo not drawn) | 97 | 26 | -2 | 131* | 119 | 2 | 106 | 2 | 99
Cc1ccc(C(c2c(C)nn(-c3ccccc3)c2N)c2c(C)nn(-c3ccccc3)c2N)cc1 | 100 | -1 | -2 | 99 | 96 | 4 | nt | nt | nt
C(=C\c1ccc2ccccc2n1)/c1ccccc1 | 98 | -12 | -1 | 40*[inhibitor] | 34*[inhibitor] | 7 | 100 | -3 | 94
O=C(CN1C(=O)COc2ccccc21)c1ccc(Cl)cc1 | 94 | 5 | 0 | 122* | 117 | 4 | 95 | 1 | 102
Cc1nn(C)c(=O)n1N(C)c1ncc(C(F)(F)F)cc1Cl | 103 | 3 | -1 | 139* | 114 | -1 | 90 | -4 | 97
Cc1ccc(NC(=O)COC(=O)c2ccc(NC(=O)CC#N)cc2)cc1S(=O)(=O)N1CCOCC1 | 94 | nt | 1 | nt | nt | -3 | nt | nt | nt
COc1ccc(NC(=O)/C(C#N)=C/c2cc(C)n(-c3ccc(N4CCOCC4)c([N+](=O)[O-])c3)c2C)cc1 | 97 | 0 | 9 | 132* | 102 | -35 | 102 | 3 | 106
Cc1ccc(N(CC(=O)NCCSc2nc3ccccc3s2)S(=O)(=O)c2ccccc2)c(C)c1 | 97 | 0 | -1 | 150* | 105 | -39 | 105 | 6 | 108
CC(=O)c1cccc(NC(=O)COC(=O)c2ccccc2C)c1 | 97 | 1 | 1 | 101 | 99 | 3 | nt | nt | nt
Cc1c(CCOC(=O)CC23CC4CC(CC(C)(C4)C2)C3)sc[n+]1CC(=O)c1ccccc1 | 94 | 6 | 10 | 108 | 153* | -24 | 155 | 7 | 101
COc1ccc(-c2nn(-c3ccccc3)cc2/C=C/C(=O)OCC(=O)Nc2ccc(C#N)cc2)cc1 | 99 | -1 | 2 | 96 | 106 | 8 | nt | nt | nt
CCCCN1C(=O)/C(=C2/Sc3ccc(OC)cc3N2CC)SC1=S | 108 | -3 | 23 | 93 | 76 | -7 | nt | nt | nt
